Data as given in PubChem BioAssay (NCI).
The panel holds about 83,000 compounds, 20% with a hit somewhere; the sample as a whole holds those more often.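 Method: cells in 96-well plates; compound added at one concentration; 48 h incubation; percent growth measured; values under 10 scored active.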 Calls of active or inactive are those of the source.

What was measured:
Assay in all cases: NCI-60 one-dose screen, 48 h (100 = growth as untreated, 0 = no growth, -100 = all killed)
Details in all cases: 10 µM unless noted
SK-MEL-2 melanoma = tested on: SK-MEL-2 melanoma
EKVX NSCLC = tested on: EKVX NSCLC
SN12C renal = tested on: SN12C renal
UO-31 renal = tested on: UO-31 renal
TK-10 renal = tested on: TK-10 renal
ACHN renal = tested on: ACHN renal
CAKI-1 renal = tested on: CAKI-1 renal
A498 renal = tested on: A498 renal
CCRF-CEM leukemia = tested on: CCRF-CEM leukemia
MOLT-4 leukemia = tested on: MOLT-4 leukemia

Measured: growth

Cc1ccc(-c2nc(N3CCCNCC3)c3oc(-c4ccc(C)cc4)nc3n2)cc1
active: TK-10 renal -1.53% | ACHN renal -77.1% | CCRF-CEM leukemia -72.1% | MOLT-4 leukemia -66%
inactive: SK-MEL-2 melanoma 105% | EKVX NSCLC 116% | SN12C renal 59.1% | UO-31 renal 62.6% | CAKI-1 renal 108% | A498 renal 101%

COc1ccc2c(c1)CC[C@H](O)/C2=C/c1cc(OC)c(OC)c(OC)c1
inactive: SK-MEL-2 melanoma 43.5% | EKVX NSCLC 38% | SN12C renal 37.6% | UO-31 renal 34.3% | TK-10 renal 66.6% | ACHN renal 26.4% | CAKI-1 renal 30.5% | MOLT-4 leukemia 13.5%
active: A498 renal -9.18% | CCRF-CEM leukemia 5.74%

COc1ccc(/C=C/C(=O)c2cc3c(N)c(C(=O)Nc4cccc5ccccc45)sc3nc2C)cc1
inactive: SK-MEL-2 melanoma 70.9% | EKVX NSCLC 92.4% | SN12C renal 87.5% | UO-31 renal 62.7% | TK-10 renal 94.2% | ACHN renal 71.8% | CAKI-1 renal 48.6% | A498 renal 44.2% | CCRF-CEM leukemia 33.6% | MOLT-4 leukemia 100%

Cc1c(O)cc(-c2cnc(Nc3ccccc3)s2)c(O)c1C
inactive: SK-MEL-2 melanoma 99.4% | EKVX NSCLC 87.9% | SN12C renal 94% | UO-31 renal 86.9% | TK-10 renal 134% | ACHN renal 91.6% | CAKI-1 renal 86.9% | A498 renal 75.1% | CCRF-CEM leukemia 78.5% | MOLT-4 leukemia 62.8%

CC(C)c1ccc(-n2c(=S)[nH]c3sc4cc(O)ccc4c3c2=O)cc1
inactive: SK-MEL-2 melanoma 121% | EKVX NSCLC 103% | SN12C renal 99.5% | UO-31 renal 77% | TK-10 renal 123% | ACHN renal 99% | CAKI-1 renal 91.7% | A498 renal 61.5% | CCRF-CEM leukemia 103% | MOLT-4 leukemia 98%

Cc1cccc(CNc2c3ccccc3nc3ccccc23)c1
active: A498 renal -2.22% | MOLT-4 leukemia 2.32%
inactive: SK-MEL-2 melanoma 38% | EKVX NSCLC 44.5% | SN12C renal 26.1% | UO-31 renal 14.7% | TK-10 renal 38.4% | ACHN renal 15.8% | CAKI-1 renal 17.7% | CCRF-CEM leukemia 14.8%

CCN(CC)CC(O)COc1c(Br)c(Br)c(Br)c2c1OC(C)(C)C2 (stereo not given)
inactive: SK-MEL-2 melanoma 338% | EKVX NSCLC 105% | SN12C renal 79.4% | UO-31 renal 91.2% | TK-10 renal 58.4% | ACHN renal 97.9% | CAKI-1 renal 17.6% | CCRF-CEM leukemia 45.8% | MOLT-4 leukemia 22.3%
active: A498 renal -86.9%

C#Cc1c2c(c(OC)c3c1OCO3)[C@H]([C@H]1OC(=O)c3c1ccc(OC)c3OC)N(C)CC2
inactive: SK-MEL-2 melanoma 67.7% | EKVX NSCLC 89.8% | SN12C renal 100% | UO-31 renal 87.2% | TK-10 renal 76.1% | ACHN renal 93.6% | CAKI-1 renal 86.3% | A498 renal 72.6% | CCRF-CEM leukemia 80.7% | MOLT-4 leukemia 77.3%

c1cc2c(ccc3[nH]c(-c4ccc5[nH]ncc5c4)c4c(c32)CCCC4)n1
active: MOLT-4 leukemia -0.124%
inactive: SK-MEL-2 melanoma 83.6% | EKVX NSCLC 62.7% | SN12C renal 46% | UO-31 renal 53.3% | TK-10 renal 80.2% | ACHN renal 32.3% | CAKI-1 renal 69.8% | A498 renal 74.3% | CCRF-CEM leukemia 13.6%

O=C(N/N=C/c1c(Cl)cccc1Cl)c1cccnc1Nc1cccc(C(F)(F)F)c1
active: SK-MEL-2 melanoma -6.91%
inactive: EKVX NSCLC 17.6% | SN12C renal 42.6% | UO-31 renal 29.8% | TK-10 renal 35.6% | ACHN renal 29.6% | CAKI-1 renal 60.1% | A498 renal 65.6% | CCRF-CEM leukemia 18.9% | MOLT-4 leukemia 31.7%

CCOCCNC1=C(Cl)C(=O)c2ccccc2C1=O
inactive: SK-MEL-2 melanoma 92.3% | EKVX NSCLC 106% | SN12C renal 100% | UO-31 renal 105% | TK-10 renal 125% | ACHN renal 110% | CAKI-1 renal 115% | A498 renal 94.4% | CCRF-CEM leukemia 102% | MOLT-4 leukemia 89.2%

Nc1nc(N)c(-c2ccc(Cl)c(Cl)c2)c(CBr)n1
inactive: SK-MEL-2 melanoma 87.6% | EKVX NSCLC 85.3% | SN12C renal 79.2% | UO-31 renal 88.7% | TK-10 renal 83.6% | ACHN renal 68.4% | CAKI-1 renal 82.3% | A498 renal 89.9% | CCRF-CEM leukemia 55.8% | MOLT-4 leukemia 61.3%

COc1cc(OC)c(NC(=O)c2cc3ccccc3cc2O)cc1Cl
active: UO-31 renal -10.7% | CAKI-1 renal 6.59%
inactive: SK-MEL-2 melanoma 15.4% | EKVX NSCLC 38.4% | SN12C renal 28.1% | TK-10 renal 32.8% | ACHN renal 22.7% | A498 renal 18.8% | CCRF-CEM leukemia 26.9% | MOLT-4 leukemia 26.9%

CCCCCCCC[C@@H]1N[C@@H](C(=O)OC)Cc2c1[nH]c1ccccc21
inactive: SK-MEL-2 melanoma 109% | EKVX NSCLC 92% | SN12C renal 97.4% | UO-31 renal 73.9% | TK-10 renal 101% | ACHN renal 94.6% | CAKI-1 renal 78.8% | A498 renal 88.7% | CCRF-CEM leukemia 92.3% | MOLT-4 leukemia 93%

Fc1ccc(CNc2c3ccccc3nc3ccccc23)c(F)c1
inactive: SK-MEL-2 melanoma 99.7% | EKVX NSCLC 45.5% | SN12C renal 37.2% | UO-31 renal 30.3% | TK-10 renal 61% | ACHN renal 23.4% | CAKI-1 renal 35.3% | CCRF-CEM leukemia 53.9% | MOLT-4 leukemia 23.8%
active: A498 renal -4.38%

CCOC(=O)C1=C(c2ccccc2)N=C2SC=C(c3ccc(Cl)cc3)N2C1c1ccc(Br)cc1 (stereo not given)
inactive: SK-MEL-2 melanoma 96.4% | EKVX NSCLC 73.9% | SN12C renal 84.5% | UO-31 renal 73.2% | TK-10 renal 103% | ACHN renal 87.3% | CAKI-1 renal 61.3% | A498 renal 46.7% | CCRF-CEM leukemia 78.4% | MOLT-4 leukemia 39%

O=C1c2c(c3c4ccccc4[nH]c3c3ccc4ccccc4c23)C(=O)N1CCN1CCNCC1
active: ACHN renal -49.4% | CCRF-CEM leukemia 0.375% | MOLT-4 leukemia -20.3%
inactive: SK-MEL-2 melanoma 104% | EKVX NSCLC 84.7% | SN12C renal 65.2% | UO-31 renal 56.7% | TK-10 renal 108% | CAKI-1 renal 63.3% | A498 renal 61.2%

COc1ccc2c(c1OC)CO[C@@H]2[C@H]1c2c(cc3c(c2OC)OCO3)CCN1S(=O)(=O)c1cn(C)cn1
active: A498 renal -21.3%
inactive: SK-MEL-2 melanoma 36.3% | EKVX NSCLC 45.6% | SN12C renal 41.1% | UO-31 renal 46.2% | TK-10 renal 54.1% | ACHN renal 36.6% | CAKI-1 renal 31.7% | CCRF-CEM leukemia 21.4% | MOLT-4 leukemia 27.4%

COc1ccc(C(=O)N2c3ccccc3Sc3ccccc32)c(OC)c1
inactive: SK-MEL-2 melanoma 38.3% | EKVX NSCLC 34% | SN12C renal 51.6% | UO-31 renal 48.3% | TK-10 renal 55.8% | ACHN renal 43.5% | CAKI-1 renal 36.8% | CCRF-CEM leukemia 16.5% | MOLT-4 leukemia 12%
active: A498 renal 5.16%

CCOc1ccccc1Cn1ccnc1CCc1c(Cl)c(O)cc(O)c1C(=O)OC
inactive: SK-MEL-2 melanoma 87.5% | EKVX NSCLC 101% | SN12C renal 96.9% | UO-31 renal 78.9% | TK-10 renal 90.4% | ACHN renal 98.3% | CAKI-1 renal 98.6% | A498 renal 114% | CCRF-CEM leukemia 93.6% | MOLT-4 leukemia 91.9%

COc1ccc(CN2c3ccccc3Sc3ccccc32)cc1F
inactive: SK-MEL-2 melanoma 39.8% | EKVX NSCLC 34.4% | SN12C renal 45.2% | UO-31 renal 45.6% | TK-10 renal 47.4% | ACHN renal 41.8% | CAKI-1 renal 54.4% | CCRF-CEM leukemia 22.1% | MOLT-4 leukemia 27.3%
active: A498 renal -1.48%

Nc1c(C(=O)Nc2ccccc2C(F)(F)F)sc2nc3c(cc12)CCC3
inactive: SK-MEL-2 melanoma 102% | EKVX NSCLC 97.1% | SN12C renal 101% | UO-31 renal 98% | TK-10 renal 89.9% | ACHN renal 99.6% | CAKI-1 renal 101% | A498 renal 95.1% | CCRF-CEM leukemia 101% | MOLT-4 leukemia 88.1%

NC(N)=NCCCCCNc1noc(Cc2c[nH]c3cc(Br)ccc23)n1
inactive: SK-MEL-2 melanoma 87.7% | EKVX NSCLC 69.6% | SN12C renal 44.7% | UO-31 renal 80.2% | TK-10 renal 75.4% | ACHN renal 92.6% | CAKI-1 renal 82.4% | A498 renal 94% | CCRF-CEM leukemia 97.8% | MOLT-4 leukemia 60.2%

C=C(CBr)[C@@H]1CC[C@]2(C(=O)O)CC[C@]3(C)[C@H](CC[C@@H]4[C@@]5(C)CCC(=O)C(C)(C)[C@@H]5CC[C@]43C)[C@@H]12
inactive: SK-MEL-2 melanoma 79.7% | EKVX NSCLC 86.5% | SN12C renal 72.5% | UO-31 renal 56.2% | TK-10 renal 112% | ACHN renal 81.4% | CAKI-1 renal 82% | A498 renal 110% | CCRF-CEM leukemia 50.3% | MOLT-4 leukemia 54.4%

O=C(Nc1cccc(-c2ccc(Cl)c(C(F)(F)F)c2)c1)C1CCN(Cc2cccc3cccnc23)CC1
active: SN12C renal 4.06% | UO-31 renal 2.47% | ACHN renal -90.6% | CAKI-1 renal -52.5% | CCRF-CEM leukemia 4.08% | MOLT-4 leukemia -9.69%
inactive: SK-MEL-2 melanoma 31.6% | EKVX NSCLC 34.6% | TK-10 renal 80.6% | A498 renal 58.7%

C=C1CC[C@@H]2[C@](C)(COC(C)=O)[C@H](OC(C)=O)CC[C@@]2(C)[C@@H]1CC(Nc1ccc(S(=O)(=O)Nc2ncccn2)cc1)C1=CCOC1=O (stereo not given in full)
active: SN12C renal 7.64% | UO-31 renal -17.9% | ACHN renal -56.1% | CCRF-CEM leukemia -26.3% | MOLT-4 leukemia -8.69%
inactive: SK-MEL-2 melanoma 41.9% | EKVX NSCLC 68.3% | TK-10 renal 35.1% | CAKI-1 renal 50.2% | A498 renal 79%

COc1ccc(/C=N\Nc2nc(SCCC(C)C)nc(-c3ccc(OC)cc3)c2C#N)cc1
inactive: SK-MEL-2 melanoma 103% | EKVX NSCLC 44.8% | SN12C renal 32.2% | TK-10 renal 11.2% | CAKI-1 renal 17% | A498 renal 98.5% | CCRF-CEM leukemia 31.4% | MOLT-4 leukemia 65.1%
active: UO-31 renal -41.4% | ACHN renal -41.5%
